From PubChem BioAssay AID449762 (Southern Research Specialized Biocontainment Screening …, 2010)
In all, about 330,000 compounds went through this assay and about 1,900 (0.58%) were called active. Not shown: some 4% with an inconclusive outcome. A selection follows. Results with a measured potency or affinity are listed apart. Unmarked numbers belong to inactive results. Cut-off read from the data, not from the text of the source: inconclusive = inhibition above about 70% without an active follow-up result; inactive = below that.

Assay: M. tuberculosis growth inhibition, HTS (AID 449762);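 note: bacterial growth assessed after seven days of incubation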
Conditions: M. tuberculosis H37Rv growth inhibition, 7H9 media; at 25 µM; hits give high values

SMILES | inhibition [%]
CC1(C)CN(c2cccc(C#N)c2)C1=O | -3.52
CC(=O)OCC1(C)CN(c2ccccc2)N(C(=O)c2ccc(F)cc2)C1=O (stereo not drawn) | 37.7
COc1cccc(CN(C(=O)c2ccccc2Br)C2CCS(=O)(=O)C2)c1 (stereo not drawn) | -0.47
CC1(C)CC(=O)C2=C(C1)NC(Nc1nc3ccccc3o1)=NC21CCCC1 | -11
CC1(C)CC(=O)C2=C(C1)NC(Nc1nc3ccccc3o1)=NC21CCCCC1 | -1.05
O=C(CN1C(=O)c2ccccc2S1(=O)=O)NC1CC2CCC1C2 (stereo not drawn) | -4.11
CN1CCN(c2ccc(NC(=O)CN3CCOCC3)cc2F)CC1 | -4.73
C=CCNC(=S)NC(=O)c1csc([N+](=O)[O-])c1 | 18.2
CC(C)CNC(=S)NC(=O)c1ccc([N+](=O)[O-])cc1 | 11.6
CCn1c(SCC(=O)N/N=C/c2ccccc2OCC(=O)O)nnc1-c1ccc(OC)cc1 | 1.34
Cc1cccc(NCc2ccc(O)c3ncccc23)c1 | 14.1
Cc1ccccc1NCc1ccc(O)c2ncccc12 | 2.36
Oc1ccc(CNc2ccc(F)cc2)c2cccnc12 | -1.78
Oc1ccc(CN2CCCc3ccccc32)c2cccnc12 | -5.25
Cc1cccnc1NCc1ccc(O)c2ncccc12 | 51.8
Oc1ccc(CN2CCN(Cc3ccccc3)CC2)c2cccnc12 | 14.4
OCc1ccc(O)c2ncccc12 | 52.4
Oc1ccc(CNc2ccccc2)c2cccnc12 | -3.76
COc1ccc(S(=O)(=O)N(Cc2ccc(OC)c(OC)c2)Cc2ccco2)cc1 | 12.4
O=C1NNC(=O)C1c1ccccc1 | 0.86
COc1cccc(C2[C@H](C)C3(CCN2C)OCCO3)c1 (stereo partly drawn) | 1.26
C=CCN(C(=O)c1csnn1)C(C(=O)NCc1ccccc1)c1ccccc1F (stereo not drawn) | 5.11
COc1ccc(NC(=S)N2CCC(c3ccccc3)C2)cc1 (stereo not drawn) | 0.04
CCCC(=O)OCC(=O)Nc1ccc([N+](=O)[O-])cc1C#N | 0.66
O=C1CCc2cc(S(=O)(=O)NCCc3ccccc3)cc3c2N1CC3 | -3.75

SMILES | inhibition [%]
CN1CCN(CC(O)COc2ccc(C(=O)O)cc2)CC1 (stereo not drawn) | 4
COc1ccc(C=O)cc1CN1CCCN(Cc2ccccc2F)S1(=O)=O | 9.36
C=CCc1cc(C)ccc1OCCOCCC(C(=O)OCC)C(=O)OCC | -7.06
C=CCc1cc(OC)ccc1OCCOCCC(C(=O)OCC)C(=O)OCC | -13
Cc1ccc2[nH]c(C(=O)O)c(-c3ccccc3)c2c1 | 6.59
O=C(NN=C1CCCC1)c1[nH]c2ccc(Br)cc2c1-c1ccccc1 | 62
CCOC(=O)Cn1cnc2c(nnn2-c2ccc(C)cc2)c1=O | -14.9
CCC(NC(=O)c1cc(COc2c(F)cccc2F)on1)c1ccncc1 (stereo not drawn) | -2.33
CC(CN1C(C)CCCC1C)OC(=O)c1cccc(F)c1 (stereo not drawn) | 3.14
CC(C)C1CC(CCN)(Cc2ccccc2)CCO1 (stereo not drawn) | 1.79
COc1ccc2cc(C#N)c(N3CCOCC3)nc2c1 | 3.82
COc1ccc2cc(C#N)c(N3CCN(C(=O)c4ccccc4C)CC3)nc2c1 | 11.1
O=S(=O)(CCN1CCSCC1)c1ccc(Cl)cc1 | -12.2
CSCCC(NC(=O)COc1ccccc1)C(=O)N1CCN(C(C)=O)CC1 (stereo not drawn) | 4.67
Cc1ccc(NC(=O)c2c(C)nc3ccccn23)cc1C | -2.44
Cc1nc2ccccn2c1C(=O)N/N=C/c1ccccc1 | -1.76
CCOC(=O)N1CCN(C(=O)COC(=O)Cc2ccc(OC)cc2)CC1 | -5.2
CC(C)CNC(=O)c1cccc(NC(=O)Cc2ccc(Cl)cc2)c1 | -1.92
CCc1nc(C)cn1S(=O)(=O)c1cc(F)ccc1OC | 0.63
Cc1ccc(OS(=O)Nc2cccc3nccnc23)cc1 (stereo not drawn) | 49
Fc1ccc(Nc2cccc3nccnc23)cc1 | 7.88
CNC(=S)NNC(=O)c1cc(-c2cccnc2)nc2ccccc12 | -1.9
COc1ccc(NC(=O)COC(=O)CCc2ccc(S(=O)(=O)N3CCOCC3)cc2)c(OC)c1 | -0.81
Cc1[nH]n(-c2ccccc2)c(=O)c1C(=O)c1ccccc1 | 1.23
Cc1[nH]n(-c2ccccc2)c(=O)c1C(=O)c1ccc(Cl)cc1 | 67.2

SMILES | inhibition [%]
COC(=O)CCSc1cc(NCCOC(C)=O)c([N+](=O)[O-])c2nonc12 | 27.1
CCCSc1cc(NCCOC(C)=O)c([N+](=O)[O-])c2nonc12 | 14.4
O=c1cc(CO)oc(C(Nc2ccccn2)c2cccc(F)c2)c1O (stereo not drawn) | -4.25
Cc1ccc(-n2ccnc2SCC(=O)c2c(N)n(C3CC3)c(=O)[nH]c2=O)cc1C | -3.24
COc1ccc(OCCCC(=O)OC(C)C(=O)Nc2ccc(NC(C)=O)cc2)cc1 (stereo not drawn) | -25.7
CC(OC(=O)CCC(=O)c1cccs1)C(=O)Nc1ccccc1[N+](=O)[O-] (stereo not drawn) | -1.97
O=C(CC12CC3CC(CC(Br)(C3)C1)C2)Nc1cccc(S(=O)(=O)NC2=NCCC2)c1 | 7.59
CC(C)(C)NC(=S)N1CCn2cccc2C1c1cccnc1 (stereo not drawn) | -4.33
O=C(N/N=C/c1ccc2ncccc2c1)c1cccc([N+](=O)[O-])c1 | 10.3
CCCCNC(=O)CSc1nc2cc3c(cc2c(=O)n1Cc1ccco1)OCO3 | -13
COC(=O)COc1ccc(/C=C2/NC(=O)N(CC(=O)OC)C2=O)cc1 | 0.75
CCN1C(=O)/C(=C/c2ccc(N3CCCC3)cc2)NC1=S | -3.08
CN(CC(=O)Nc1c(Cl)cccc1Cl)C(=O)Cc1cccs1 | -16.5
O=C(Nc1cccc(-c2nc3ccccc3s2)c1)c1cc(=O)c2ccccc2o1 | 10.9
Cn1ncc([N+](=O)[O-])c1C(=O)Nc1cccc(Cl)c1 | -25.5
Cc1nc2c3ccccc3nc(NNC(=O)CCC(=O)N3CCC(C)CC3)n2n1 | -3.15
Cc1nonc1OCCN1CCN(c2ccc([N+](=O)[O-])cc2)CC1 | 9.04
Cc1ccc(S(=O)(=O)Nc2ccc(C(N)=O)cc2)cc1[N+](=O)[O-] | -1.5
CCOC(=O)c1ccc(NC(C)=O)c([N+](=O)[O-])c1 | -9.36
CCCNc1ccc(C(=O)OCC)cc1[N+](=O)[O-] | -11.2
O=C(/C=C/c1ccccc1)N/C(=C/c1ccccc1)C(=O)Nc1cccc(C(=O)O)c1 | -8.21
Nc1cc2c(cc1C(=O)c1ccc(Cl)cc1)OCCO2 | 4.52
O=C(COc1ccc(Cl)cc1Cl)N/N=C/c1cccnc1 | -6.12
CN(C)c1ccc(NC(=O)c2ccncc2)c2ccccc12 | -1.45
COc1cc(OC)cc(C(=O)Nc2ccc(N(C)C)c3ccccc23)c1 | 1.99

SMILES | inhibition [%]
CCOC(=O)C1=C(C)Nc2nc(C)nn2C1c1ccc(C)cc1 (stereo not drawn) | 5.22
CCCCN(CCCC)Cc1ccc(C(=O)NNC(=O)Nc2ccc(F)cc2)o1 | 4.32
Cc1ccc(S(=O)(=O)NC(CC(C)C)C(=O)N2CCCC2)cc1 (stereo not drawn) | -3.51
CC(=O)Nc1ccc(S(=O)(=O)N[C@@H](C)C(=O)N2CCN(C/C=C/c3ccccc3)CC2)cc1 | -13.2
COc1ccc(-c2ccc(-c3nnn(CC(C)=O)n3)cc2)cc1 | 12.6
COc1cccc(CN(C)C(=O)C(CCSC)NS(=O)(=O)c2ccc3c(c2)OCCO3)c1OC (stereo not drawn) | -2
CCCCn1cnc2c(oc3nc4c(cc32)CCCC4)c1=O | 5.81
Oc1ccc2ccccc2c1N=Nc1ccccc1F | -3.05
Oc1ccc2ccccc2c1/C=N/c1nccs1 | 0.82
CCOC(=O)c1sc(NC(=O)C(OC(C)=O)c2ccccc2)nc1C (stereo not drawn) | -4.59
O=C(O)c1cc(C(F)(F)F)nc2c(C(F)(F)F)cccc12 | -3.33
COc1ccc(OC)c(C(O)C2CCCCN2)c1 (stereo not drawn) | 0.57
Cc1sc2nc(-c3ccc(Br)cc3)oc(=O)c2c1C | 7.29
O=C1[C@@H]2Cc3c([nH]c4ccccc34)CN2C(=O)CN1CCCCCO | -3.43
c1ccc(Nc2ccccn2)nc1 | 4.45
c1ccc(Nc2ccccc2Nc2ccccn2)nc1 | -3.39
O=C(NC1CCS(=O)(=O)C1)/C(=C/c1ccco1)NC(=O)c1ccccc1 (stereo not drawn) | -0.22
CCC[C@H](N[C@@H](CCC)[C@H](O)c1ccccc1)[C@H](O)c1ccccc1 | -2.74
O=C(Nc1ccc(F)cc1)c1ccc(S(=O)(=O)NCC2CCCO2)cc1 (stereo not drawn) | 0.17
Cc1ccc(OCCNC(=O)CCNS(=O)(=O)c2ccc3ccccc3c2)cc1 | 1.14
Cc1nn(C)c(C)c1NC(=O)c1cc2nc(-c3ccco3)cc(C(F)(F)F)n2n1 | -8.4
O=C(Nc1cnn(Cc2ccccc2)c1)c1cc2nc(-c3ccco3)cc(C(F)(F)F)n2n1 | 1.16
COCCCN1C(=O)c2ccc(C(=O)NCCc3ccccc3)cc2C1=O | 0.01
